Most compounds without a hit are left out; they make up all but 4% or so of the library.
Peg3 prom inh = reduces Peg3 promoter-driven luciferase expression in HeLa. HeLa PEG-Prom luciferase reporter, luminescence, overnight. 1.7% of 360,000 active. inhibition, % at 20 µM;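 active = inhibition of at least 50% at 20 µM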
TROY signal inh = inhibitors of TROY-dependent NF-kB signaling; Q293 LMP1-TROYcd NF-kB luciferase reporter, 4 h; inhibition, % at 10 µM; 0.98% of 360,000 active;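 active = compounds whose plate-normalised and pattern-corrected inhibition of the luciferase reporter signal at the single screening dose is 50% or more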
HIF-2a block = inhibitors of HIF-2a. 786-0 RCC cells HIF-2a reporter, luciferase luminescence, overnight. inhibition, % at 18.8 µM. 0.72% of 360,000 active. AID 624352;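 active = inhibition of the luminescence signal of 40% or more relative to plate controls, in a single-dose primary screen at 18.75 µM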
CF NFkB block = inhibitors of cystic fibrosis induced NF-kB; KKLEB NF-kB-GFP reporter, PAF-induced, GFP fluorescence overnight; inhibition, % at 5 µM; 0.86% of 360,000 active;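 active = at least 50% inhibition at 5 µM, scaled per plate between neutral and stimulator controls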;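 note: PAF is a Pseudomonas aeruginosa culture filtrate used as stimulus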
KKLEB tox = reduces viability of KKLEB cystic fibrosis airway cells | KKLEB CF airway cells viability, ATPlite luminescence, overnight; active compounds read low; cells stimulated with P. aeruginosa culture filtrate | 0.36% of 360,000 active | activity change (cytotoxicity), % at 5 µM;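 active = corrected activity change at or below -50% at 5 µM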
TWEAK Fn14 block = blocks TWEAK-Fn14 interaction in a reporter cell assay | 2% of 360,000 active | inhibition, % at 10 µM | TWEAK-stimulated Fn14 reporter cells, luciferase luminescence, 8 h; in the data active = inhibition above about 50%
Numbers stand for hits; . = inactive; / = no result shown.

SMILES | Peg3 prom inh | TROY signal inh | HIF-2a block | CF NFkB block | KKLEB tox | TWEAK Fn14 block
c1c2c(cc3sc(N4CCCCC4)nc13)OCO2 | . | . | . | . | . | 73
Cn1cnc([N+](=O)[O-])c1S(=O)(=O)c1cccc(Cl)c1 | 111 | 64 | . | . | -54 | .
COc1ccc(OC)c(S(=O)(=O)Oc2ccc(N)c3ccccc23)c1 | . | . | . | . | . | 87
CCOc1cc(CNCCCN2CCOCC2)cc(Br)c1OCc1ccccc1Cl | 111 | . | . | . | -55 | .
Oc1ccc(C[C@H]2CN([C@@H](Cc3ccccc3)CN3CCC[C@@H]3CN3C(=S)NC[C@@H]3Cc3ccccc3)C(=S)N2CC2CCCCC2)cc1 | . | . | . | . | . | .
Cc1ccc(C(=O)c2ccc(O)cc2)cc1C | . | . | . | . | . | .
O=C(O)c1ccc(CSc2nc3ccc(N4C(=O)C5C6C=CC(C6)C5C4=O)cc3s2)cc1 (stereo not given) | . | . | . | . | . | 51.1
COc1ccc(C2(C#N)CCC(=O)N2c2ccccc2)cc1 (stereo not given) | . | 52 | . | . | . | .
Nn1cnnc1N/N=C/c1ccc(Cl)c([N+](=O)[O-])c1 | . | . | . | . | . | .
O=C(C[C@H]1C/C=C\C[C@H](NC(=O)OCC2c3ccccc3-c3ccccc32)C(=O)O[C@H](c2ccccc2)CNC1=O)N[C@H](CO)Cc1ccccc1 | 87.5 | . | . | 86.5 | -95.5 | .
Oc1[nH]c2ccccc2c1C=Nc1ccc2c(c1)OCCO2 | . | 81.1 | . | . | . | .
CCN1CCN(Cc2ccc(NC(=O)Nc3ccc(OC)cc3)cc2)CC1 | . | . | . | . | . | .
Cc1cc(O)c(CN2CCN(S(=O)(=O)c3cccs3)CC2)cc1C(C)C | . | . | . | . | . | .
Cc1nnc(NC(=O)CS(=O)(=O)Cc2ccccc2)s1 | . | . | . | . | . | .
COc1ccc(OC)c(NC(=O)Nc2c(O)ccc3ccccc23)c1 | . | . | . | . | . | .
O=C1OC(c2ccc(O)cc2)(c2ccc(O)cc2)c2ccccc21 | . | . | . | . | . | .
CC(C)c1ccc(-n2cccc2/C=C2/C(=N)N3C=CSC3=NC2=O)cc1 | . | . | . | . | . | 55
CC1(C)OC2CC3C4CCC5=CC(=O)CCC5(C)C4(F)C(O)CC3(C)C2(C(=O)CO)O1 (stereo not given) | . | . | . | 96.4 | . | .
O=C1CSC(=NC(=O)c2ccccc2)N1 | . | . | . | . | . | 69.2
O=C(c1cc(-c2ccc(Cl)cc2)on1)N1CCOCC1 | . | . | . | . | . | 51
Cc1cccc(/N=C/c2c(O)[nH]c3ccccc23)n1 | . | . | . | . | . | .
COc1cc(CC(=O)N2CCN(S(=O)(=O)c3ccc(C)cc3)CC2)cc(OC)c1OC | . | . | . | . | . | .
C=C1CC[C@@H]2[C@](C)(CCC[C@@]2(C)/C=C/[C@@H](O)C(C)(C)O)[C@H]1CC(=O)NCCS(=O)(=O)O | . | . | . | . | . | .
Cc1cccc(Nc2nc(N)c([N+](=O)[O-])c(N3CCCC(C)C3)n2)c1 (stereo not given) | 55 | . | . | . | . | 64
CCOc1ccccc1/C=C(\C#N)C1=CCCC1 | . | . | . | . | . | .
SMILES | Peg3 prom inh | TROY signal inh | HIF-2a block | CF NFkB block | KKLEB tox | TWEAK Fn14 block
CC(C)CCCCCCNC(=S)Nc1ccc(S(=O)(=O)N2CCOCC2)cc1 | 61.6 | 56.4 | . | 51.7 | . | 54.4
Cc1ccc(C(=O)Nc2cccc(C(F)(F)F)c2)cc1NC(=O)c1csc(-c2ccncc2)n1 | . | . | . | . | . | .
Cc1cccn2c(=O)nc(SCC(=O)NCc3ccc4c(c3)OCO4)nc12 | . | . | . | . | . | .
O=C(CSc1ncnc2ccccc12)c1ccc2c(c1)OCCO2 | . | 54 | . | . | . | .
Cc1nc(-c2ccc(C(=O)Nc3ccc(F)cc3)cc2)cs1 | . | . | . | . | . | .
COc1ccc(Br)cc1C(=O)Nc1cccc(-c2nnc(-c3ccco3)o2)c1 | 53 | . | . | . | . | .
O=C(COC(=O)c1cccc(Br)c1)NCC1CCCO1 (stereo not given) | . | . | . | . | . | .
CCN(Cc1cc(=O)n2ccsc2n1)c1cccc2ccccc12 | . | 64 | . | . | . | 97
CN(C)C(=O)c1ccc(-c2cc3onc(-c4ccccc4)c3c(=O)n2C)cc1 | . | . | . | . | . | .
O=C(O)/C=C/c1ccc([N+](=O)[O-])o1 | . | . | . | . | . | .
Cc1ccc2c(c1)[nH]c1c(N3CCN(Cc4ccccc4)CC3)ncnc12 | . | 68 | . | . | . | 96
COc1ccc(OC)c(S(=O)(=O)Nc2cccc3ccccc23)c1 | . | . | . | . | . | .
CCCCC(CCC(=O)O)(C(=O)OCC)c1csc(N)n1 (stereo not given) | . | / | . | . | . | 73
CCCCOCCCNC(=O)C[C@@H]1C[C@@]2(C(=O)OC)CC(C)(C)CC=C2N(Cc2ccccc2)C1=O | / | / | . | / | / | /
O=C(O)c1cc(N/N=C/c2ccc(-c3ccccc3)cc2)ccc1Cl | . | . | . | . | . | .
Cc1cc(Cn2nc(-c3ccccc3)cc2C(=O)NCC2CC2)on1 | . | . | . | . | . | .
COc1ccccc1C(=O)NCCOc1ccc(C(C)(C)C)cc1 | . | . | . | . | . | .
CCc1ccc(C(=O)COC(=O)C2=NN(c3ccccc3)C(=O)CC2)cc1 | . | . | . | . | . | .
Cc1nc2cc(N3CCN(C)CC3)c(NC(=O)Cc3ccccc3)cc2c(=O)n1Cc1ccccc1 | . | 59 | . | . | . | 87
Cc1c(Br)c(=O)oc2c(C)c(O)ccc12 | . | 54 | . | . | . | .
COc1cccc(CN(C)C(=O)c2ccc(S(=O)(=O)Nc3ccccc3F)cc2)c1OC | . | . | . | . | . | .
Cc1c(/C=N/Nc2nc3ccccc3[nH]2)c2ccccc2n1C | . | 55.0 | . | . | . | 94.0
COC(=O)C1=C(C)N(Cc2ccccc2)C(=NCc2ccc(OC)cc2)N[C@H]1c1ccccc1 | 69 | . | . | . | . | .
CN1CCN(c2ccc3sc(-n4ccc5ccccc54)nc3c2)CC1 | . | 80 | . | . | . | 65
O=c1cc(-c2ccc(O)cc2)oc2c1ccc1ccccc12 | . | 63 | . | . | . | .
SMILES | Peg3 prom inh | TROY signal inh | HIF-2a block | CF NFkB block | KKLEB tox | TWEAK Fn14 block
CC1=C(C(=O)OC2CCCCC2)C(c2ccc(N(C)C)cc2)NC(=O)N1 (stereo not given) | . | . | . | . | . | .
CCCc1cc(=O)oc2cc(OC(C)C(=O)NC3CC(C)(C)NC(C)(C)C3)ccc12 (stereo not given) | . | . | . | . | . | .
Cc1cc(N)nc(=O)n1C1CC(O)C(CO)O1 (stereo not given) | . | . | . | . | . | .
COc1ccc2oc(=N)c(C(=O)Nc3cccc(C)c3C)cc2c1 | . | . | . | . | . | .
O=C(CN1CCN(C(=O)c2cc(C3CC3)nn2-c2ccccc2)CC1)Nc1ccc(F)cc1 | . | . | . | . | . | .
CSc1ccc2c(c1)N(CCC1CCCCN1C)c1ccccc1S2 (stereo not given) | 99 | . | . | . | . | .

Screens (PubChem)
